Compounds with a hit are over-represented: about 11% of the library has one in this group of screens.
NPR1 antag: human Npr1 receptor antagonism. HEK293 hNpr1 GloSensor cGMP, ANP-stimulated luminescence. Potency, µM (series often up to 46.3 µM), inactives show top-dose activity change, negative = inhibition, hits mostly inhibitors. AID 1347048. 76,000 compounds, 1.6% hits; calls by dose curve; note: nearly all actives have a fitted effect of over 60% in size
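HEK293 cells stably expressing human Npr1 and cGMP GloSensor pGS-40F, loaded 2 h with 2% GloSensor reagent, given compound 30 min at room temperature. Luminescence read before and 20 min after 0.1 nM hNppA.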
Luciferase inh: inhibitors of firefly (Photinus pyralis) luciferase | P08659 | purified P. pyralis luciferase, luminescence, biochemical | Potency, µM (top dose mostly 115 µM), hits mostly inhibitors | 76,000 compounds, 2.5% hits; note: nearly all actives have a fitted effect of over 65% in size
Target sequence (P08659 whole entry, looked up): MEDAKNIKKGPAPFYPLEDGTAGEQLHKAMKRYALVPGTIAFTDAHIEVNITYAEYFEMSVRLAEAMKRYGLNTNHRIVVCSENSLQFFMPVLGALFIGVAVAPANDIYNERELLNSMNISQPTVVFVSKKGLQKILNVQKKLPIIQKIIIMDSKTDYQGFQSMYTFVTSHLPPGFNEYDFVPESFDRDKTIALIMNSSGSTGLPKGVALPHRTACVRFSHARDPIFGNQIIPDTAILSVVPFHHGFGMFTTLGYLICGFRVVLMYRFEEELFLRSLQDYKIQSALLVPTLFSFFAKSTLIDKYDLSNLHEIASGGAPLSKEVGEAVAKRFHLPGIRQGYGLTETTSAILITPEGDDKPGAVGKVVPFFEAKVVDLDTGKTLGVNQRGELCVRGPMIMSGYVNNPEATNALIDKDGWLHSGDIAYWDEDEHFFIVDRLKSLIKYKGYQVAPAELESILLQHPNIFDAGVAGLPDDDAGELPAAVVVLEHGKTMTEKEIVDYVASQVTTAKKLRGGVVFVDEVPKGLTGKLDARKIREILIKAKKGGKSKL
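Purified 10nM P. pyralis luciferase with 10uM D-luciferin and 10uM ATP in 50mM Tris acetate pH 7.5, 10mM Mg acetate, 0.01% Tween-20, 0.05% BSA. qHTS titration; luminescence read by CCD imager.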
HEK293 tox: kills HEK 293 cells; 94,000 compounds, 6.6% hits; HEK 293 viability, ATP luminescence (CellTiter-Glo), 48-72 h; Potency, µM (doses to about 115 µM), inactives show at the top dose activity change, negative = cytotoxicity, actives largely listed as inhibitors; note: nearly all actives have a fitted effect of over 60% in size
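Cytotoxicity was scored by loss of ATP-coupled luminescence (CellTiter-Glo) in HEK 293 cells. Compound treatment ran 48 or 72 hr at 37 degree Celsius, 5% CO2, 95% humidity.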
3T3 cytotox: cytotoxic compounds in NIH 3T3 cells; NIH 3T3 viability, CellTiter-Glo ATP luminescence, 48-72 h; Potency, µM (doses to about 96.7 µM), for inactives: top-dose activity change, negative = cytotoxicity, most hits filed as inhibitors; 94,000 compounds, 4.3% hits; AID 1345082; note: nearly all actives have a fitted effect of over 55% in size
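ATP-dependent luminescence (CellTiter-Glo) served as the viability signal for NIH 3T3 cells treated with compound for 48 or 72 hr at 37 °C.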
The depositor's hits bear a star; i = inactive; ? = inconclusive; nt = no result shown; ! = not confirmed by another sample; [ ] = dose if it differs, or a comment. Unless noted, calls come from the whole dose curve; as a rule, active = well fitted curve in the direction sought with a large enough effect; inconclusive = small, poorly fitted or top-dose-only effect, or another doubt; inactive = no such curve, though single readings can be large; an effect the other way counts as inactive or inconclusive. % is set by controls: 0 for no effect and ±100 for the full control effect; potency is the fitted concentration of half-maximal effect.

SMILES	NPR1 antag	Luciferase inh	HEK293 tox	3T3 cytotox
c1cncc(Nc2cc3c(cn2)CN(CC2CCOCC2)CCN3)c1	3%[70.6 µM]	?	-26%[172 µM]	?
COc1ccc(C(=O)N[C@H]2C[C@@H](Cc3cc(-c4ccccc4)on3)C2(C)C)cc1	?	?	45µM*	50µM*
COc1ccccc1-c1ccc(C(=O)N2CCC(N[S+](=O)([O-])c3cccs3)CC2)cc1	nt	nt	89µM*!	?
Cc1ccccc1-c1[nH]nc2ncc(-c3cccnc3)nc12	-5%[70.6 µM]	i	?	?
O=C1[C@@H]2C[C@@H](O)CN2C2(CN(Cc3ccoc3)C2)C(=O)N1Cc1cccc(Cl)c1	1%[70.6 µM]	i	5%[172 µM]	-24%[174 µM]
Cc1cc2nc3n(c(=O)c2n1CC(=O)N1CCCc2ccccc21)CCCC3	1%	i	-22%	-18%
Cc1ccc(-c2cn3c(n2)N(C(=O)C2CCCO2)CCC3)cc1 (stereo not drawn)	-5%	i	?	-18%
COc1ccc(NC(=O)Cn2c(-c3ccc(Cl)cc3)nc(C)cc2=O)cc1OC	0%	i	?	-12%
Cc1nc2cccnc2n1CC1CCCN(S(=O)(=O)c2cccc(Cl)c2)C1 (stereo not drawn)	?	i	?	?
Cn1ncc2c(N3CCN(S(N)(=O)=O)CC3)nc(C3CCCC3)nc21	-2%	i	-25%	40µM*
COc1ccc(-c2cc(N3CCC(NC(=O)COc4cccc(C)c4)CC3)n[nH]2)cc1	?	i	?	40µM*
COc1ccccc1CN1Cc2cc(NC(=O)c3ccc(Cl)cc3)ccc2OC(C)C1=O (stereo not drawn)	-4%	i	25µM*	?
COc1cccc(-c2ccc(NC(=O)C3CCCN(Cc4cc(C(C)C)n[nH]4)C3)cc2)c1 (stereo not drawn)	?	i	22µM*	40µM*
CN(C)c1ccc(-c2cc(-c3ccc(=O)[nH]c3)c3cncn3c2)cc1	-14%[70.6 µM]	?	-17%[172 µM]	?
CCn1ncc(NC(=O)Cn2ncc3cc(-c4cc(F)ccc4F)ccc32)n1	?	i	-63%	?
COc1ccc(C2(C(=O)N3CCC4(CC3)CC(C(=O)N3CCOCC3)N(C)C4)CC2)cc1 (stereo not drawn)	1%	i	-22%	-19%
O=C1Nc2ccccc2CC12CCN2Cc1ccc(F)cc1 (stereo not drawn)	0%[70.6 µM]	i	?	-25%[138 µM]
Cc1oc2ccn(Cc3ccc(F)cc3)c(=O)c2c1C(=O)O	2%	i	6%	2%
O=C(NC1CCN(c2cc(-c3ccc(Cl)cc3)[nH]n2)C1)c1ccccc1 (stereo not drawn)	-8%	i	?	?
Cc1ccc2nc(C3CCCN(Cc4ccc(-c5cncnc5)cc4)C3)[nH]c(=O)c2c1 (stereo not drawn)	2%	i	5%	4%
CC(C)CCN1CCC(O)(c2csc(CN3CCc4ccccc4C3)n2)CC1	5%[70.6 µM]	i	79µM*	100µM*
C[C@H]1CCCN1C(=O)c1nnc(COc2ccc(F)c(F)c2)n1-c1cccnc1	-5%[70.6 µM]	i	?	25µM*
O=C(NCC1CN(CC2CC2)CC12CN(c1ccccc1)C2)Nc1ccccc1 (stereo not drawn)	-1%[70.6 µM]	i	?	100µM*
CC(=O)Nc1ccc(CNC[C@H]2Cn3cc(-c4ccc(C)cc4)nc3CO2)cc1	5%[70.6 µM]	71µM*	?	?
CCn1nc(C(C)C)cc1C(=O)NCc1cccnc1N1CCN(C)CC1	2%	i	-4%	-7%
O=C(CC1CCCN(c2cn[nH]c(=O)c2)C1)Nc1cccc(Cl)c1 (stereo not drawn)	-3%	i	-23%	?
CN(C)c1ccc(-c2nnc([C@H]3CCN(C(=O)c4ccccn4)C3)o2)cc1	-15%[70.6 µM]	20µM*	?	-12%[174 µM]
Cc1ccc2nc(C3CCN(CC4CCCC4)CC3)[nH]c(=O)c2c1	7%[70.6 µM]	i	1%[172 µM]	-1%[138 µM]
COc1ccccc1-c1cc(C(=O)Nc2ccc(Cl)cc2)c2cnn(C)c2n1	nt	nt	22µM*	?
O=C(CCc1ccc(CC2CCN(Cc3c[nH]c4ccccc34)CC2)cc1)N1CCCC1	nt	nt	35µM*	32µM*

From PubChem
